Results from the supplement of paper PMC6522484.
± gives the standard deviation of the averaged measurements.

system: DLD1; assay: TCF/Wnt firefly luciferase reporter signal relative to plate median (fraction of plate median); higher = higher Wnt reporter signal; details: 5 µM; treatment time 24 h; reporter: 7TFP
Outline: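 Library compounds were added at a final concentration of 5 µM for 24 h to colorectal cancer cells stably transduced with a lentiviral TCF/Wnt firefly luciferase reporter. Reported values are firefly luciferase or CellTiterGlo luminescence, normalised per well to the plate median. Each value averages two independent replicates.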

Compound	TCF/Wnt firefly luciferase reporter signal
CC(=O)O[C@@H]1C[C@H]2C(C)(C)C(=O)C=C[C@]2(C)[C@H]2CC[C@@]3(C)[C@H](c4ccoc4)OC(=O)[C@H]4O[C@]43[C@@]21C	1.19 ± 0.05
O=C(O)CCc1nc(-c2ccccc2)c(-c2ccccc2)o1	0.915 ± 0.03
Oc1cc(O)c2c(c1)O[C@H](c1ccc(O)c(O)c1)[C@@H](O)C2	1.08 ± 0.014
C[n+]1c2cc(N)ccc2cc2ccc(N)cc21	1.4 ± 0.27
CC1(C)C(=O)C=C[C@@]2(C)C1CC(=O)[C@@]1(C)C3=CC(=O)O[C@@H](c4ccoc4)[C@]3(C)CCC12 (stereo not given in full)	0.913 ± 0.03
OCc1ccccc1O	1.06 ± 0.12
CN1CCc2c(c3ccccc3n2Cc2ccccc2)C1	1.05 ± 0.1
CC1CCC(C(C)C)C(O)C1 (stereo not given)	1.09 ± 0.035
CC1CC2C3CCC4=CC(=O)C=CC4(C)C3(F)C(O)CC2(C)C1C(=O)CO (stereo not given)	1.05
O=[N+]([O-])c1cccc2c(Br)[nH]nc12	0.984 ± 0.037
O=c1c(-c2ccc(O)cc2)coc2cc(O)ccc12 [Daidzein (Biofocus)]	1.11 ± 0.11
CC[N+](C)(C)c1cccc(O)c1	0.92 ± 0.14
C[C@@H]1O[C@@H](OC[C@H]2O[C@@H](Oc3c(-c4ccc(O)c(O)c4)oc4cc(O)cc(O)c4c3=O)[C@H](O)[C@@H](O)[C@@H]2O)[C@H](O)[C@H](O)[C@H]1O [RUTOSIDE  (rutin)]	1.03 ± 0.042
CCN(CC)CCOC(=O)C(Cc1cccc2ccccc12)CC1CCCO1 (stereo not given)	0.874 ± 0.072
COc1c(N2CCNC(C)C2)c(F)cc2c(=O)c(C(=O)O)cn(C3CC3)c12 (stereo not given)	0.933 ± 0.081
Cc1cc(C(C)(C)CC(C)(C)C)ccc1OCCOCC[N+](C)(C)Cc1ccccc1	0.87 ± 0.061
CN1CCN(CCCN2c3ccccc3Sc3ccc(C(F)(F)F)cc32)CC1	1.21 ± 0.17
COC1=C[C@@H](C)[C@@H]2C[C@H]3OC(=O)C[C@H]4C(C)=C(OC)C(=O)[C@H]([C@@]2(C)C1=O)[C@@]34C	1.025 ± 0.0071
CCOC(=O)N1CCC(=C2c3ccc(Cl)cc3CCc3cccnc32)CC1	1.08 ± 0.19
CCCCCC1C(=O)CCC1CC(=O)O (stereo not given)	1.06 ± 0.099

Compound	TCF/Wnt firefly luciferase reporter signal
CNC[C@H](O)c1cccc(O)c1	1.02 ± 0.13
CN1CCC(OC(c2ccccc2)c2ccccc2)CC1	1.12 ± 0.13
CC(=O)O[C@@H]1CC[C@@]2(C)C(C[C@@H](OC(C)=O)[C@@]3(C)C4=CC(=O)O[C@@H](c5ccoc5)[C@]4(C)CCC23)C1(C)C (stereo partly drawn) [3alpha-ACETOXYDIHYDRODEOXYGEDUNIN]	1.25 ± 0.22
CC(=O)O[C@H]1C[C@@H](O)C(C)(C)[C@@H]2C[C@@H](OC(C)=O)[C@]3(C)[C@H](CC[C@@]4(C)[C@@H](c5ccoc5)OC(=O)[C@H]5O[C@@]534)[C@@]12C	1.04 ± 0.067
CN1CCC(=C2c3ccccc3CC(=O)c3sccc32)CC1	0.956 ± 0.021
CC(C)=CCC1=C(O)C(=O)c2ccccc2C1=O	1.15 ± 0.092
C1CCC(C(CC2CCCCN2)C2CCCCC2)CC1 (stereo not given)	0.971 ± 0.013
NS(=O)(=O)c1cc(C(=O)O)c(NCc2ccco2)cc1Cl	1.095 ± 0.0071
CC(O)(P(=O)(O)O)P(=O)(O)O	1 ± 0.13
CO[C@@]12[C@H](COC(N)=O)C3=C(C(=O)C(C)=C(N)C3=O)N1C[C@@H]1N[C@@H]12	0.974 ± 0.094
C1CNCCN1	1.25 ± 0.021
COc1cc2occ(-c3ccccc3)c(=O)c2c(OC)c1C	1.15 ± 0.16
CCSC(=N)N	0.99 ± 0.028
O=C1CC2(CCCC2)CC(=O)N1CCCCN1CCN(c2ncccn2)CC1	1.07 ± 0.078
CC(=O)N(O)CCCCCNC(=O)CC(O)(CC(=O)NCCCCCN(O)C(C)=O)C(=O)O [Arthrobactin]	0.976 ± 0.12
Nc1ccc(C(=O)Oc2ccccc2)c(O)c1	1.08 ± 0.14
CC(=O)O[C@@H]1CC2C(C)(C)[C@H](O)C[C@H](O)[C@@]2(C)C2CC[C@]3(C)C(=CC(=O)O[C@@H]3c3ccoc3)[C@]21C (stereo not given in full)	1.07 ± 0.099
COc1cccc2c1CCC1=CC(=O)CC[C@@]12C	0.944 ± 0.073
C[C@@H]1O[C@H]2O[C@@H]3[C@@H](C)OC(c4ccc5c(c4O)C(=O)c4ccc(C[C@@](C)(O)CC(=O)O)c(O)c4C5=O)C[C@H]3O[C@H]2CC1=O (stereo not given in full) [Fridamycin D]	1.14 ± 0.057
COc1ccc2c(c1)OCC(Cc1ccc(OC)c(O)c1)C2=O (stereo not given)	0.707 ± 0.13
